# Glyco luc inh: increase of ERlucT glycosylation luciferase signal, primary screen, N-linked glycosylation inhibitor project, D54 ERlucT cells, luminescence, set 2. AID 588692, 2011. D54 ERlucT glycosylation luciferase reporter, 24 h; percent of 100 nM tunicamycin response. reporter increase, % at 12.5 µM. 0.23% of 360,000 active;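 active means mean luciferase reporter signal, scaled so untreated is 0 and the glycosylation-blocking control 100, at or above a set limit in every replicate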;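 further: luciferase carries N-glycosylation sites so blocking glycosylation raises the light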
# HIV Env fusion: inhibitors of HIV-1 Env-driven cell-cell fusion, primary screen, HeLa-JRFL effector, CEM21 target cells, luciferase. 1.1% of 360,000 active. inhibition, % at 12.3 µM. AID 651610, 2012;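 active means mean replicate inhibition score of at least 50 and every replicate individually at or above 50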
# PAX8 inh HTS: inhibitors of PAX8-driven TPO luciferase reporter, primary screen, RMG-I cells, single concentration; SteadyGlo, 24 h; inhibition, % at 12.6 µM; 1.2% of 360,000 active; AID 652154, 2013;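 active means mean replicate inhibition at least 60% with every replicate also reaching 60%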;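 further: luciferase light reporting Pax8 driven TPO promoter activity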
# Shn3 3UTR inh: reduction of Shn3 3'UTR firefly luciferase signal, primary screen, Schnurri-3 inhibitor project, cell-based, Clone20 osteoblasts, set 2 | inhibition, % at 12.5 µM | AID 588674, 2011 | 0.52% of 360,000 active | Clone20 osteoblast Shn3 3'UTR firefly luciferase, 24 h;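 active means mean inhibition of at least 75% with every replicate also reaching 75%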
# EBV LMP1 NFkB: EBV LMP1-driven NF-kappaB luciferase reporter inhibitors, primary screen, cell-based, luminescence, single point | LMP1-induced NF-kappaB luciferase reporter cells | inhibition, % at 12.5 µM | 0.69% of 350,000 active; in the data active means inhibition above about 41%
# NSD2 HMT inh: NSD2 histone methyltransferase inhibitors, primary screen, biochemical, AlphaScreen, single concentration, set 2; Histone-lysine N-methyltransferase NSD2 (Homo sapiens), O96028; NSD2 peptide methylation, 120 min; inhibition, % at 12.5 µM; 0.54% of 310,000 active; in the data active means inhibition above about 50%
# Numbers stand for hits; i = inactive; nt = no result shown; ! = not active in a repeat; [ ] = dose if it differs, or a comment. An excerpt weighted towards active compounds, which were near 2.8% of everything screened.
SMILES,Glyco luc inh,HIV Env fusion,PAX8 inh HTS,Shn3 3UTR inh,EBV LMP1 NFkB,NSD2 HMT inh
COCCNC(=O)C[C@H]1C[C@@H]2c3cc(NC(=O)c4ccc5c(c4)OCO5)ccc3O[C@@H]2[C@H](CO)O1,nt,i,i,nt,nt,nt
COc1ccc(S(=O)(=O)Nc2ccc3c(c2)CC(=O)N([C@H](C)CO)C[C@H](C)[C@H](CN(C)S(=O)(=O)c2cccs2)O3)cc1,nt,62.1[16.7 µM],i,nt,nt,nt
CN1c2ccc(-c3cccc(C#N)c3)cc2[C@@H]2[C@@H](CCN2C(=O)C2CC2)[C@H]1CO,nt,i,i,nt,nt,nt
CCn1c(CC(=O)Nc2ccc(C)cc2)nnc1SCC(=O)N1CCN(c2ccccc2)CC1,i,i,i,i,i,nt
C[C@@H]1CCCCO[C@H](CN(C)Cc2ccc(C(F)(F)F)cc2)[C@H](C)CN([C@@H](C)CO)C(=O)c2cc(NC(=O)Cc3ccccc3)ccc2O1,i,i,65!,i,i,nt
O=C(Nc1cccc(C(=O)NC2CCCCC2)c1)c1ccccc1,i,i,i,i,i,i
Cc1cccc(N2CCN(C(=O)CNC(=O)c3ccccc3)CC2)c1C,i,i,i,i,i,i
C[C@@H]1CCCCO[C@H](CN(C)Cc2ccc3c(c2)OCO3)[C@@H](C)CN([C@@H](C)CO)C(=O)c2cc(NS(=O)(=O)c3ccc(Cl)cc3)ccc2O1,nt,i,114.0,nt,nt,nt
COc1ccc(CN(C)C[C@H]2Oc3ccc(NS(=O)(=O)c4c(C)noc4C)cc3CC(=O)N([C@H](C)CO)C[C@@H]2C)cc1,nt,i,nt,nt,nt,nt
COc1cc(/C=C(/C(=O)O)c2ccc(-c3ccccc3)cc2)cc(OC)c1OC,i,i,i,i,i,i
Cc1cccc(N2CCN(C(=O)c3cccc(S(=O)(=O)N4CCCCC4)c3)CC2)c1C,i,64.2,i,i,i,i
O=C(C[n+]1cc(-c2ccc(Br)cc2)n2c1CCCCC2)c1ccccc1,i,i,75,i,i,i
Cc1ccc(S(=O)(=O)Nc2ccccc2C(=O)Nc2nc(-c3ccc(F)cc3)cs2)cc1,i,56.0,77.4,i,i,i
O=C(c1ccccc1F)N1CC(=O)N2[C@H](CO)[C@@H](c3ccc(-c4ccc(F)cc4)cc3)[C@@H]2C1,nt,nt,i,nt,nt,nt
C[C@@H]1CN([C@@H](C)CO)C(=O)Cc2cc(N(C)C)ccc2O[C@H]1CN(C)Cc1ccc(C(=O)Nc2ccccc2N)cc1,nt,i,77,nt,nt,nt
CN1C(=O)c2cc(NC(=O)c3cnccn3)ccc2OC[C@H]2O[C@@H](CC(=O)NC3CCC3)CC[C@H]21,nt,nt,i,nt,nt,nt
COc1ccc(-c2noc(CCCCC(=O)N3CCN(c4cc(C)ccc4C)CC3)n2)cc1,i,68,i,92,i,nt
O=C(C[C@@H]1C[C@H]2c3cc(NC(=O)CC4CC4)ccc3O[C@H]2[C@H](CO)O1)NCCN1CCCCC1,nt,i,i,nt,nt,nt
O=C(Nc1ccc(F)cc1)N[C@@H]1CC[C@@H](CC(=O)N2CCOCC2)O[C@@H]1CO,nt,i,i,nt,nt,nt
N#C[C@H]1[C@@H](c2ccc(-c3cccc(F)c3)cc2)[C@@H](CO)N1C(=O)c1cccnc1,nt,i,i,nt,nt,nt
Cc1ccccc1OCCCCn1cnc2ccccc21,i,65,i,i,i,i
Oc1ccc(C[C@H]2CNC(=S)N2CC2CCCN2C[C@H](Cc2ccccc2)N2C[C@H](Cc3ccc(O)cc3)N(CC3CCCCCC3)C2=S)cc1 (stereo partly drawn),i,i,73,i,i,nt
Cc1nn(-c2ccc(Cl)cc2)c(=O)c2ccccc12,i,i,i,i,i,i
COc1ccc(-c2cn(CC[C@H]3CC[C@@H](NC(=O)Cc4ccccn4)[C@@H](CO)O3)nn2)cc1,nt,i,88,nt,nt,nt
CCCCN1C(=O)C(O)(c2ccccc2)c2cc(Br)ccc21 (stereo not drawn),i,85,i,i,i,i
SMILES,Glyco luc inh,HIV Env fusion,PAX8 inh HTS,Shn3 3UTR inh,EBV LMP1 NFkB,NSD2 HMT inh
Cc1oc2c(Cl)c(Cl)c(O)c(CN(C)C)c2c1C(=O)c1ccc(Cl)cc1,i,64.2,i,i,i,i
O=C(Cc1ccccn1)N[C@H]1CC[C@@H](CCn2cc(-c3ccccc3)nn2)O[C@@H]1CO,nt,i,i,nt,nt,nt
CCN(C[C@H]1N[C@@](C)(C(=O)OC)[C@H]2C(=O)N(Cc3ccccc3)C(=O)[C@@H]12)C(=O)Nc1ccc(C)cc1,i,79,i,i,i,nt
CN(C)CCCNC(=O)[C@H]1[C@H](CO)[C@H]2Cn3c(ccc(C4=CCCC4)c3=O)[C@H]2N1CCC(F)(F)F,nt,57[16.7 µM],nt,nt,nt,nt
COc1ccc(-c2cn(-c3ccc(Br)cc3)c3[n+]2CCS3)cc1,i,i,64.9,i,i,i
CCN(C[C@H]1N[C@@](CC)(C(=O)OC)[C@H]2C(=O)N(Cc3ccccc3)C(=O)[C@@H]12)C(=O)Nc1ccc(OC)cc1,i,87,i,i,i,nt
CC(=O)Nc1cccc(NC(=O)C(=O)Nc2ccc3c(c2)N(C(=O)C2CC2)CCC3)c1,i,i,i,i,i,i
COC(=O)[C@H](Cc1ccccc1)NC(=O)Cn1cnc(C(=O)Nc2ccc(C)c(C)c2)n1,i,69.2,i,i,i,nt
O=C(Nc1cc(F)ccc1F)N[C@@H]1C=C[C@H](CC(=O)N2CCc3ccccc3C2)O[C@@H]1CO,nt,i,i,nt,nt,nt
Cc1ccc(Cl)cc1N1CCN(C(=O)C2CCC(=O)N(C3CCCCCC3)C2)CC1 (stereo not drawn),i,i,i,86.5,i,i
CCCCOCC1CN(CCCC)S(=O)(=O)c2c(Oc3ccc(C)cc3)cccc2O1 (stereo not drawn),nt,65.4,i,nt,nt,nt
C[C@@H]1CCCCO[C@H](CN(C)C(=O)c2ccncc2)[C@@H](C)CN([C@H](C)CO)C(=O)c2cc(NC(=O)c3ccccc3)ccc2O1,nt,i,i,nt,nt,nt
CCC(=O)Nc1ccc2c(c1)C(=O)N(C)C[C@@H](OC)[C@@H](C)CN(CC1CCOCC1)[C@@H](C)CO2,nt,i,i,nt,nt,nt
CC(C)CC#Cc1ccc2c(c1)O[C@H](CN(C)Cc1cccc(F)c1)[C@H](C)CN([C@H](C)CO)S2(=O)=O,nt,i,nt,nt,nt,nt
Cc1cccc(/C=C(\c2nc3ccccc3[nH]2)S(=O)(=O)c2ccccc2)c1,i,i,106,93,i,i
COc1ccc(/C=C/C(=O)c2cc(F)ccc2OC(=O)c2ccccc2OC)cc1OC,i,i,85.2,i,i,i
CCOC(=O)c1cccc(NC2c3ccccc3C(=O)N2Cc2ccco2)c1 (stereo not drawn),i,i,i,90.4,i,nt

# High-throughput results as filed in PubChem BioAssay.
